Bioassay records (PubChem BioAssay)
HT1080 IDH1KD tx: toxicity to HT-1080 IDH1 knockdown cells (counter line); Potency, µM (series often up to 46.1 µM), without a hit: at the top dose activity, negative = toxicity, hits mostly cytotoxic; actives 2% (n = 360,000); HT-1080 IDH1 knockdown viability, ATP luminescence, 48 h;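 note: 0% = DMSO wells and -100% = cell-free medium wells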
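Cytotoxicity counter-line: IDH1KD HT-1080, 48 h, CellTiter-Glo. Curves classed by r2, magnitude and activity.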
DT40 TDP1 no CPT: qHTS for Inhibitors of human tyrosyl-DNA phosphodiesterase 1 (TDP1): qHTS in cells in absence of CPT. DT40 Tdp1-/- hTDP1 cells, no CPT, ATP luminescence, 48 h. Potency, µM (top dose mostly 46.2 µM), inactives show at the top dose activity change, negative = growth inhibition, most hits filed as inhibitors. actives 15% (n = 420,000); note: nearly all actives have a fitted effect of over 55% in size
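Stably hTDP1-transfected Tdp1-null chicken DT40 cells were treated with library compounds minus camptothecin and grown for at least 48 hr at 37 °C, after which cellular ATP was quantified by luminescence.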
DT40 TDP1 CPT: DT40-hTDP1 cell growth loss with CPT | Potency, µM (top dose mostly 46.2 µM), for inactives: top-dose activity change, negative = growth inhibition, hits mostly inhibitors | actives 12% (n = 420,000) | AID 686979 | chicken DT40 Tdp1-/-;hTDP1 cells + 20 nM CPT, ATP luminescence, 48 h; note: nearly all actives have a fitted effect of over 55% in size
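Chicken DT40 Tdp1-/- cells stably complemented with human TDP1 were seeded at 400 cells/well in medium containing 20 nM camptothecin, exposed to pin-transferred compounds, and grown at 37 °C for at least 48 hr. Viability was read as ATP luminescence.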
KB-3-1 tox: kills parental KB-3-1 adenocarcinoma cells. KB-3-1 viability, CellTiter-Glo ATP luminescence, 72 h. Potency, µM (top dose mostly 46.1 µM), actives largely listed as cytotoxic. actives 1.4% (n = 400,000); note: nearly all actives have a fitted effect of over 60% in size
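Multi-concentration cytotoxicity screen in KB-3-1 cells grown in DMEM lacking phenol red with 10% FBS. After 72 h at 37 °C with compound, ATP-dependent luminescence was recorded.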
HT1080NT lethal: kills 2HG-producing HT-1080-NT fibrosarcoma cells; AID 686970; actives 1.6% (n = 360,000); HT-1080-NT fibrosarcoma viability, CellTiter-Glo ATP luminescence, 48 h; Potency, µM (highest dose often 46.1 µM), for inactives: top-dose activity, negative = less viability, hits mostly cytotoxic;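 note: NT is the 2HG producing partner of a matched IDH1 knockdown line; 0% = DMSO-treated cells and -100% = media-only wells without cells; nearly all actives have a fitted effect of over 55% in size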
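HT-1080-NT fibrosarcoma cells (2HG-overproducing), 750 cells/well in RPMI with 5% FBS, dosed after 2 h and incubated 48 h at 37C. CellTiter-Glo luminescence normalized to DMSO and no-cell wells; concentration-response curves fitted and classed.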
KB-V1 MDR tox: kills drug-selected multidrug resistant KB-V1 cells | KB-V1 MDR cells viability, CellTiter-Glo, 72 h | Potency, µM (series often up to 46.1 µM), usual class: cytotoxic | actives 3.4% (n = 400,000); note: nearly all actives have a fitted effect of over 60% in size
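KB-V1, DMEM (no phenol red) + 10% FBS; cpd pin-transferred, titration series; 72 h, 37 degrees C; CellTiter-Glo, luminescence. Data normalized, curve-fit.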
* marks the source's active call; other numbers are inactive results; i = inactive; ? = inconclusive; / = no result given; [ ] = dose if it differs, or a comment. In the library only some 19% were active in any assay of this set; here they are far more common. Calls come from the whole dose curve; as a rule, active = well fitted curve in the direction sought with a large enough effect; inconclusive = small, poorly fitted or top-dose-only effect, or another doubt; inactive = no such curve, though single readings can be large; an effect the other way counts as inactive or inconclusive. Unless noted, % is set by controls: 0 for no effect and ±100 for the full control effect; potency is the fitted concentration of half-maximal effect.

SMILES | HT1080 IDH1KD tx | DT40 TDP1 no CPT | DT40 TDP1 CPT | KB-3-1 tox | HT1080NT lethal | KB-V1 MDR tox
CC(=O)c1ccc(N2C(=O)C3C(C2=O)C(C(=O)c2ccc(Cl)cc2)N2CCCC32)cc1 (centres undefined) | ? | 10µM* | 8.2µM* | ? | 16µM* | ?
Cc1ccc2occ(/C=N/NC(=O)c3ccc(O)cc3)c(=O)c2c1 | -13% | ? | ? | i | -6% | i
C[C@H]1CCCCO[C@H](CN(C)C(=O)C2CCCCC2)[C@@H](C)CN([C@@H](C)CO)C(=O)c2cc(NC(=O)NC3CCCCC3)ccc2O1 | -1% | 21µM* | 21µM* | i | -2% | ?
Cc1cc(C)cc(-n2ccnc2SCC(=O)Nc2ccc3c(c2)OCO3)c1 | / | 21µM* | ? | i | / | i
COc1cc(F)ccc1-c1csc(C(O)c2ccccc2)n1 (centres undefined) | -12% | ? | 26µM* | i | -4% | i
COc1ccc([C@H]2CC(=O)C=C(c3cc(C)ccc3F)C2)cc1 | -2% | ? | -23% | i | 4% | i
O=C(Nc1ccc(F)cc1F)c1cc2ccc3cccnc3c2[nH]1 | / | ? | 2.9µM* | / | / | /
CCOC(=O)N1CCN(C(=O)C[C@@H]2C[C@@]3(C(=O)OC)CC(C)(C)CC=C3N(CCc3ccc(OC)c(OC)c3)C2=O)CC1 | 9% | 16µM* | ? | i | 7% | ?
Cc1ccc(SCCN2CCN(CCc3ccccc3)CCC2=O)cc1 | -1% | 16µM* | 16µM* | i | -1% | i
O=C(Nc1ccncc1)c1cc(-c2cccc(Br)c2)nc2ccccc12 | ? | ? | ? | 21µM* | ? | ?
Cc1cccc(C(=O)NNC(=O)c2c(O)c3ccccc3n(C)c2=O)c1 | ? | 29µM* | ? | i | ? | ?
NS(=O)(=O)c1ccc(CCNC(=O)Cn2c(-c3cccs3)cc3ccccc32)cc1 | / | ? | -29% | i | / | i
O=c1[nH]cc(S(=O)(=O)Nc2ccc3c(c2)OCO3)c(=O)[nH]1 | -2% | -16% | -1% | i | -3% | i
COc1cc(/C=C(\C#N)c2nc3ccccc3c(=O)[nH]2)cc(OC)c1OC | / | / | / | i | / | i
O=C(NC1CCCCC1)N1CCC(c2nc(-c3ccc(S(=O)(=O)N4CCCC4)cc3)no2)CC1 | -1% | 9.2µM* | 10µM* | 8.2µM* | -1% | 2.6µM*
CCNC(=O)Nc1ccc2c(c1)c(=O)n(C)n2CC=C(C)C | 12% | -5% | -18% | i | 13% | i
CC(C)=CCC/C(C)=C/CNC(=O)C[C@H]1C[C@H](C(=O)N2CCCCC2)[C@@]2(C)c3[nH]c4cc(-c5ccco5)ccc4c3CCN2C1=O | ? | 21µM* | ? | ? | ? | ?
O=C(Nc1nc(-c2ccccc2)cs1)c1cccnc1 | 2% | ? | ? | i | -3% | ?
COc1ccc(C2C(C#N)=C(N)Oc3c2oc(CO)cc3=O)cc1 (centres undefined) | -3% | 31% | -13% | i | 3% | i
COc1ccc(C2=C(C)C(N3CCC(C(=O)Nc4cc(C)ccc4C)CC3)=NS2(=O)=O)cc1 | / | -20% | -3% | i | / | i
CCOC(=O)c1c(NC(=O)c2cc(=O)c3ccc(C)cc3o2)sc(C)c1C | / | -2% | -9% | i | / | i
Cc1sc(NC(=O)CCS(=O)(=O)c2ccccc2)c(C#N)c1C | -7% | ? | 23µM* | ? | 7% | ?
COc1ccc(-c2ccc(C(=O)NCC(C)C)c3occc23)c(C)c1 | ? | ? | ? | i | ? | i
COc1ccc(C)cc1S(=O)(=O)N(CC(=O)N1CCOCC1)Cc1ccccc1 | -4% | -12% | -9% | i | 0% | ?
O=C(CCCC(=O)N1CCCC1)N1CCCC1 | 8% | -12% | 10% | i | 2% | i
SMILES | HT1080 IDH1KD tx | DT40 TDP1 no CPT | DT40 TDP1 CPT | KB-3-1 tox | HT1080NT lethal | KB-V1 MDR tox
Fc1ccccc1N1CCN(C(c2cccs2)c2nnnn2CCc2ccccc2)CC1 (centres undefined) | -2% | ? | ? | i | -3% | i
O=C1NC(=O)C2(CCC(C3CCCCC3)CC2)N1 (centres undefined) | 7% | -10% | -8% | ? | 10% | 4.1µM*
CCN(CC)c1ccc(CNCCCSc2nnnn2C)cc1 | / | ? | ? | i | / | i
CCC1Sc2ccccc2N(CC(=O)NCc2ccccc2OC)C1=O (centres undefined) | 3% | -21% | -2% | i | 1% | 21µM*
CCn1c(C)cc(C=C2C(=O)c3ccccc3C2=O)c1C | -18% | ? | ? | i | -4% | i
CC1C(=O)Nc2ccc(S(=O)(=O)N3CCCCC3)cc2NC1=O (centres undefined) | / | ? | -13% | / | / | /
CN(C)c1ccc(C(C(=O)NCC2CCCO2)N(Cc2ccco2)C(=O)c2snc(C(N)=O)c2N)cc1 (centres undefined) | -13% | ? | ? | i | -12% | i
Cc1c(NC(=O)c2cc3c(s2)-c2ccccc2OC3)cccc1[N+](=O)[O-] | ? | 18µM* | ? | ? | ? | ?
O=S(=O)(Nc1cc(C(F)(F)F)ccc1N1CCOCC1)c1ccc2ccccc2c1 | ? | ? | 16µM* | ? | ? | ?
COc1ccc(-c2cn3nc(N4CCC(C(=O)Nc5cccc(Cl)c5)CC4)sc3n2)cc1 | / | ? | -28% | i | / | i
CC1CCN(C(=O)CN(c2ccc3c(c2)OCCO3)S(=O)(=O)c2ccccc2)CC1 | 4% | ? | -5% | i | 14% | i
COc1ccc(/C=C/C(=O)O)cc1S(=O)(=O)N1CCCC1 | -1% | 15% | 17% | i | -1% | i
c1ccc(CCN=C2CCCc3c2[nH]c2ccccc32)cc1 | 24% | -4% | 14% | 13µM* | 3% | ?
O=[N+]([O-])c1cccc(/C=N/Nc2nc(NCc3ccccc3)nc(N3CCOCC3)n2)c1 | -25% | ? | 15µM* | i | -5% | i
S=c1[nH]nc(-c2ccc(Cl)cc2)n1/N=C/C=C/c1ccco1 | -9% | 21µM* | ? | i | -17% | i
